15 compounds from PubChem BioAssay (NCATS) can be followed below.

The nature of one experiment: qHTS profiling of the MIPE4 collection as inhibitors of Plasmodium falciparum (3D7) proliferation (AID 743344).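 Also: scaled between DMSO vehicle wells and 0.29 µM artemisinin as full inhibition.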 Conditions: P. falciparum 3D7 in erythrocytes, SYBR Green DNA fluorescence, 72 h; at 28.5 µM unless noted. The procedure, abridged:
(§1)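 Parasite DNA was quantified by SYBR Green I fluorescence (ex 485, em 535 nm) after overnight lysis in saponin/Triton buffer at room temperature. Cultures at 0.3% parasitemia and 2.5% hematocrit were first exposed to compound for 72 h at 37 C; signals were normalised to artemisinin (0.29 uM) and vehicle wells.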
As to `CC(NC(C)(C)C)C(=O)c1cccc(Cl)c1` (stereo unspecified), the parasite growth, % of DMSO control turned out to be 26.6%.

`CCOC(=O)C1=C[C@@H](OC(CC)CC)[C@H](NC(C)=O)[C@@H](N)C1` returned a parasite growth, % of DMSO control of 91.3%.

For `O=C(O)CCCc1ccc(N(CCCl)CCCl)cc1`, the parasite growth, % of DMSO control amounted to 70.9%.

Consider `C[C@]12CC[C@@H]3c4ccc(OC(=O)N(CCCl)CCCl)cc4CC[C@H]3[C@@H]1CC[C@@H]2OP(=O)(O)O`, for which the parasite growth, % of DMSO control was 86.9%.

For `C[C@](O)(CS(=O)(=O)c1ccc(F)cc1)C(=O)Nc1ccc(C#N)c(C(F)(F)F)c1`, the parasite growth, % of DMSO control came to 22%.

For `CC(C)N(CCC(C(N)=O)(c1ccccc1)c1ccccn1)C(C)C` (stereo unspecified), the parasite growth, % of DMSO control stood at 105%.

Turning to `COCCCOc1ccnc(CS(=O)c2nc3ccccc3[nH]2)c1C` (stereo unspecified), the parasite growth, % of DMSO control turned out to be 78.8%.

Take `Nc1ccn(C[C@@H](CO)OCP(=O)(O)O)c(=O)n1`: the parasite growth, % of DMSO control stood at 94% [at 9.64 µM].

Compound `O=P1(N(CCCl)CCCl)NCCCO1` (stereo unspecified) showed a parasite growth, % of DMSO control of 42.1%.

The nature of another experiment: qHTS profiling of the MIPE4 collection as inhibitors of Plasmodium falciparum (DD2) proliferation (AID 743345). Conditions: P. falciparum Dd2 in erythrocytes, SYBR Green DNA, 72 h; at 28.5 µM unless noted. In a few lines:
as §1
(qHTS replaces the single test concentration by a dilution series.)
As for `CC(NC(C)(C)C)C(=O)c1cccc(Cl)c1` (stereo unspecified), the parasite growth remaining, % of DMSO control (lower = more inhibition) came out at 55.9%.

Regarding `CCOC(=O)C1=C[C@@H](OC(CC)CC)[C@H](NC(C)=O)[C@@H](N)C1`, the parasite growth remaining, % of DMSO control (lower = more inhibition) came to 97.7%.

As to `CCC1(C)CC(=O)NC1=O` (stereo unspecified), the parasite growth remaining, % of DMSO control (lower = more inhibition) is 111%.

For `O=C(O)CCCc1ccc(N(CCCl)CCCl)cc1`, the parasite growth remaining, % of DMSO control (lower = more inhibition) was 82.7%.

For `C[C@]12CC[C@@H]3c4ccc(OC(=O)N(CCCl)CCCl)cc4CC[C@H]3[C@@H]1CC[C@@H]2OP(=O)(O)O`, the parasite growth remaining, % of DMSO control (lower = more inhibition) came to 97.1%.

For `C[C@](O)(CS(=O)(=O)c1ccc(F)cc1)C(=O)Nc1ccc(C#N)c(C(F)(F)F)c1`, the parasite growth remaining, % of DMSO control (lower = more inhibition) turned out to be 93.2%.

On to `CC(=O)N1CCN(c2ccc(OC[C@H]3CO[C@](Cn4ccnc4)(c4ccc(Cl)cc4Cl)O3)cc2)CC1`, for which the parasite growth remaining, % of DMSO control (lower = more inhibition) worked out at 34.2%.

`O=P(O)(O)C(O)(Cn1ccnc1)P(=O)(O)O`: the parasite growth remaining, % of DMSO control (lower = more inhibition) is 90.7% [at 9.64 µM].

As for `CC(C)[C@H](N)C(=O)OCCOCn1cnc2c(=O)[nH]c(N)nc21`, the parasite growth remaining, % of DMSO control (lower = more inhibition) worked out at 94%.

As to `CC(C)N(CCC(C(N)=O)(c1ccccc1)c1ccccn1)C(C)C` (stereo unspecified), the parasite growth remaining, % of DMSO control (lower = more inhibition) stood at 100%.

For `COCCCOc1ccnc(CS(=O)c2nc3ccccc3[nH]2)c1C` (stereo unspecified), the parasite growth remaining, % of DMSO control (lower = more inhibition) amounted to 74.1%.

With `Nc1ccn(C[C@@H](CO)OCP(=O)(O)O)c(=O)n1`, the parasite growth remaining, % of DMSO control (lower = more inhibition) stood at 103% [at 9.64 µM].

Turning to `O=P1(N(CCCl)CCCl)NCCCO1` (stereo unspecified), the parasite growth remaining, % of DMSO control (lower = more inhibition) turned out to be 54.1%.

A further experiment can be described thus: qHTS profiling of the MIPE4 collection as inhibitors of Plasmodium falciparum (DD2) proliferation (Rep 2) (AID 743346). The conditions noted are these: P. falciparum Dd2 in erythrocytes, SYBR Green DNA, 72 h; at 28.5 µM unless noted. The procedure, abridged: as §1
For the compound `CC(NC(C)(C)C)C(=O)c1cccc(Cl)c1` (stereo unspecified), the parasite growth, % of control (lower = inhibition) is 31%.

Consider `CCOC(=O)C1=C[C@@H](OC(CC)CC)[C@H](NC(C)=O)[C@@H](N)C1`, for which the parasite growth, % of control (lower = inhibition) was 101%.

Take `CCC1(C)CC(=O)NC1=O` (stereo unspecified): the parasite growth, % of control (lower = inhibition) amounted to 96.3%.

Regarding `O=C(O)CCCc1ccc(N(CCCl)CCCl)cc1`, the parasite growth, % of control (lower = inhibition) amounted to 81.2%.

For `C[C@]12CC[C@@H]3c4ccc(OC(=O)N(CCCl)CCCl)cc4CC[C@H]3[C@@H]1CC[C@@H]2OP(=O)(O)O`, the parasite growth, % of control (lower = inhibition) was found to be 86.3%.

`Cc1onc(-c2ccccc2)c1C(=O)N[C@@H]1C(=O)N2[C@@H](C(=O)O)C(C)(C)S[C@@H]12`: the parasite growth, % of control (lower = inhibition) was found to be 92.1%.

As for `C[C@](O)(CS(=O)(=O)c1ccc(F)cc1)C(=O)Nc1ccc(C#N)c(C(F)(F)F)c1`, the parasite growth, % of control (lower = inhibition) was determined as 33.5%.

As to `CC(=O)N1CCN(c2ccc(OC[C@H]3CO[C@](Cn4ccnc4)(c4ccc(Cl)cc4Cl)O3)cc2)CC1`, the parasite growth, % of control (lower = inhibition) came out at 31%.

With `CC(C)[C@H](N)C(=O)OCCOCn1cnc2c(=O)[nH]c(N)nc21`, the parasite growth, % of control (lower = inhibition) amounted to 136%.

For `CC(C)N(CCC(C(N)=O)(c1ccccc1)c1ccccn1)C(C)C` (stereo unspecified), the parasite growth, % of control (lower = inhibition) was 42.5%.

Consider `COCCCOc1ccnc(CS(=O)c2nc3ccccc3[nH]2)c1C` (stereo unspecified), for which the parasite growth, % of control (lower = inhibition) worked out at 63.9%.

Regarding `Nc1ccn(C[C@@H](CO)OCP(=O)(O)O)c(=O)n1`, the parasite growth, % of control (lower = inhibition) was 97.9% [at 9.64 µM].

Take `CC(C)C[C@H](CN)CC(=O)O`: the parasite growth, % of control (lower = inhibition) stood at 89%.

On to `O=P1(N(CCCl)CCCl)NCCCO1` (stereo unspecified), for which the parasite growth, % of control (lower = inhibition) came to 39.6%.
